Screening data as filed in PubChem.
In the library only some 8.9% were active in any assay of this set; here they are far more common.
NPSR antag = blocks cAMP signaling of the human neuropeptide S receptor | Q6W5P4 | CHO-NPSR cells, cAMP TR-FRET, antagonist mode | Potency, µM (titrated, usually from 38.3 µM), inactives show top-dose activity change, negative = inhibition, actives largely listed as inhibitors | 1% of 220,000 active | AID 1461; also: potency is read from the fitted curve at half-maximal effect; nearly all actives have a fitted effect of over 50% in size
HPGD block = HPGD (human) dehydrogenase inhibition; purified HPGD, NADH fluorescence kinetic, PGE2 substrate; Potency, µM, without a hit: at the top dose activity change, negative = inhibition, most hits filed as inhibitors; 4.3% of 150,000 active; AID 894; active = well fitted inhibition curve with a large enough effect, not every such curve was filed as active; inconclusive = small, poorly fitted or top-dose-only effect, or another doubt; inactive = no such curve, though single readings can be large or run the other way; also: potency is read from the fitted curve at half-maximal effect
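NADH formation kinetics: reaction with 30 uM PGE2 and 1 mM NAD+ (final), 20 nM enzyme, Tris-HCl pH 8 with Tween 20, after 15 min compound preincubation at room temperature. Fluorescence change, last versus first of five reads.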
IMPase Li cell = cell-permeable IMPase inhibitors with lithium potentiation; CHO-M1 cells, IP1 TR-FRET (IP-One), carbachol + lithium; Potency, µM (doses to about 59.4 µM), inactives show at the top dose activity, negative = IMPase inhibition, most hits filed as inhibitors; 0.35% of 210,000 active;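 also: IP1 builds up when IMPase is blocked and the TR-FRET signal falls; potency is read from the fitted curve at half-maximal effect; plate controls were basal vehicle for no effect and high inhibitor control for full effect; nearly all actives have a fitted effect of over 50% in size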
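Lithium-sensitised IP1 accumulation assay; M1-expressing CHO cells treated 30 min at 37C with compound. Competitive antibody detection by time-resolved FRET followed a 10 min room-temperature lysis step.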
IMPase cell inh = IMPase inhibition in cells. P97697. CHO-M1 cells, IP1 accumulation, HTRF TR-FRET ratio. inhibition (IP1 accumulation), % at 46.1 µM. 120,000 tested, under 10 active. AID 901; active = well fitted curve in the direction sought with a large enough effect in the signal ratio, not every such curve was filed as active; inconclusive = small, poorly fitted or top-dose-only effect, or a change in a side signal; inactive = no such curve, though single readings can be large or run the other way; the % refers to the signal ratio;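 also: cells stimulated with carbachol in lithium chloride buffer; plate controls were DMSO basal wells for no effect and reference inhibitor wells for full effect; higher means more IMPase inhibition seen as more IP1 and lower FRET ratio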
Target sequence (P97697 whole entry, looked up): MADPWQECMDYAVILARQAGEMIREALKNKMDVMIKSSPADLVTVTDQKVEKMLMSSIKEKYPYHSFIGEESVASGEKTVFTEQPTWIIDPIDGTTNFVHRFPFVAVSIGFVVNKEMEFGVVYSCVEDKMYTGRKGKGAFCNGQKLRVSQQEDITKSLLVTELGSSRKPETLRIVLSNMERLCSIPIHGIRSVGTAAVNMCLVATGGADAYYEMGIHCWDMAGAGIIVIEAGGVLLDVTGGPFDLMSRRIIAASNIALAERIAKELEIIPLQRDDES
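Carbachol-driven Gq signalling in CHO-M1 cells (2000/well) generates IP1. Compounds that block IMPase raise IP1 and so reduce the FRET signal from Eu-anti-IP1 and d2-IP1 after a 10 min room-temperature lysis.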
ALDH1A1 block = blocks purified human ALDH1A1 activity | P00352 | Purified ALDH1A1, NADH fluorescence, propionaldehyde substrate | Potency, µM (highest dose often 75.3 µM), for inactives: top-dose activity, negative = inhibition, most hits filed as inhibitors | 7.3% of 220,000 active | AID 1030; active = well fitted inhibition curve with a large enough effect, not every such curve was filed as active; inconclusive = small, poorly fitted or top-dose-only effect, or another doubt; inactive = no such curve, though single readings can be large or run the other way;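 also: potency is read from the fitted curve at half-maximal effect; plate controls were no enzyme wells and a reference inhibitor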
Target sequence (P00352 whole entry, looked up): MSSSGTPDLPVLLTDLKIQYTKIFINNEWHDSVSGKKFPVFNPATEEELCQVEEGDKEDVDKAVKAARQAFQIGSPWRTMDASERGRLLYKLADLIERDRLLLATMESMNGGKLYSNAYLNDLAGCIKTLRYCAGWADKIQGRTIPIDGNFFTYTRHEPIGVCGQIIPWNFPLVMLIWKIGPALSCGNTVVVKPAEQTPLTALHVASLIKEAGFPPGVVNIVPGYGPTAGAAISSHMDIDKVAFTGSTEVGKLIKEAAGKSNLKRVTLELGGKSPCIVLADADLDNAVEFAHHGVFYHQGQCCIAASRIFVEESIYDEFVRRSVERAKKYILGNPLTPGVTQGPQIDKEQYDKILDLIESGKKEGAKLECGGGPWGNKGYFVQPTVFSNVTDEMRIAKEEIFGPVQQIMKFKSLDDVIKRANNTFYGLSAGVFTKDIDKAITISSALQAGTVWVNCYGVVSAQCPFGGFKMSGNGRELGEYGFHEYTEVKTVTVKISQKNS
ALOX12 inhib = blocks human 12-lipoxygenase activity; purified 12-hLO, xylenol orange hydroperoxide absorbance; Potency, µM (top dose mostly 57.1 µM), for inactives: top-dose activity change, negative = inhibition, usual class: inhibitors; 0.12% of 150,000 active; AID 1452; also: potency is read from the fitted curve at half-maximal effect; nearly all actives have a fitted effect of over 55% in size
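Purified human 12hLO (150 nM), preincubated 15 min with compound, then 40 uM arachidonic acid for 30 min, room temperature, Hepes pH 7.0 with 0.01% Triton X-100. Hydroperoxide detected by ferrous iron/xylenol orange; 573/405 nm absorbance ratio gives reaction progress.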
* hit, by the source's call; ? = inconclusive; . = no result shown; [ ] = dose if it differs, or a comment. Unless noted, calls follow the shape of the dose curve; as a rule, active = well fitted curve in the direction sought with a large enough effect; inconclusive = small, poorly fitted or top-dose-only effect, or another doubt; inactive = no such curve, though single readings can be large; an effect the other way counts as inactive or inconclusive. Unless noted, % is scaled to controls: 0 for no effect and ±100 for the full control effect.

SMILES | NPSR antag | HPGD block | IMPase Li cell | IMPase cell inh | ALDH1A1 block | ALOX12 inhib
Fc1ccccc1-n1c(-c2ccc3ccccc3n2)n[nH]c1=S | -29.4% | . | -4.7% | . | 17.1% | .
COc1cc(/C=C(\C#N)C(=O)NCC2CCCO2)c([N+](=O)[O-])cc1OC (stereo unspecified) | -4.6%[46.1 µM] | 28.2µM* | 2.9%[38.3 µM] | 4.5 | ? | -21.6%
S=C(c1ccc(-c2ccc(Cl)cc2Cl)o1)N1CCCCC1 | -8.3%[46.1 µM] | ? | 5.1% | 1.4 | 14.1µM* | -7.2%
O=C(c1nn2c(C(F)(F)F)cc(-c3cccs3)nc2c1Br)N1CCCc2ccccc21 | -26.9% | -10.8% | 3.8% | . | -3.1% | -2.4%
COC(=O)C1=C(C(=O)OC)[C@@H]2N(Cc3ccccc3)c3ccccc3[C@@]23C[C@@H](C(=O)OC)N(C(=O)NCc2ccccc2)C3=C1 | . | -3.7% | 11.9% | . | 4.5% | .
Cc1ccc(/C=N/n2cnc3sc(-c4ccccc4)cc3c2=O)o1 | -9.5%[46.1 µM] | ? | 33.6%[38.3 µM] | -3.0 | 31.6µM* | 0.5%
Cc1ccc2[nH]c(=S)cc(C)c2c1 | 26.5%[46.1 µM] | 7.08µM* | ? | 4.2 | 3.16µM* | -14.8%
O=C(CN1C(=O)C2CCCCC2C1=O)Nc1nc(-c2ccccn2)cs1 (stereo unspecified) | -17.8%[46.1 µM] | 28.2µM* | 46.1%[38.3 µM] | 6.7 | 22.4µM* | 0.6%
C=CCn1c(SCC(=O)Nc2ccccc2)nc2scc(-c3cccs3)c2c1=O | -6.6%[46.1 µM] | -18.1% | 18.9%[38.3 µM] | 3.8 | 4.6% | 1.1%
Cc1cccc(OCC(=O)N/N=C/C=C/c2ccco2)c1 | -30.2% | -7.1% | 12.8% | . | ? | -9.0%
COc1ccccc1NC(=O)NCc1ccc2c(c1)OCO2 | -8.8%[46.1 µM] | -13.8% | 6.3% | 1.2 | 12.7% | 4.9%
O=C(CN1CCN(Cc2ccccc2Cl)C1=O)NC1CCCCCCC1 | -4.7%[46.1 µM] | -7.6% | 15.8%[38.3 µM] | 1.7 | ? | -3.4%
O=C(O)CCC(=O)N1CCc2cc(S(=O)(=O)NC3CCCC3)ccc21 | 2.1%[46.1 µM] | 12.6µM* | 2.8%[38.3 µM] | -5.6 | 7.9% | -4.1%
Nc1ccc(C(=O)OCC(=O)Nc2ccc3c(c2)OCO3)cc1[N+](=O)[O-] | 5.1% | -12.5% | -3.8% | . | 0.3% | -12.6%
Cc1ccc2nc(C)/c(=N\O)c(C)nc2c1 | -0.4%[46.1 µM] | -8.6% | -3.8%[38.3 µM] | -21.0 | 8.9% | -0.4%
Cc1ccc(-n2c(C)cc(/C=N/NC(=O)c3ccncc3)c2C)cc1 | 18.2%[46.1 µM] | -6.0% | 7.9% | 1.5 | ? | -1.0%
COc1cc(/C=C2\CC/C(=C\c3cc(OC)c(O)c(OC)c3)C2=O)cc(OC)c1O | -40.5% | ? | 14.8% | . | -3.0% | -6.6%
Cc1nc(C)c(/C(O)=C/c2nc3ccc([N+](=O)[O-])cc3oc2=O)o1 | -11.4% | . | ? | . | 0.398µM* | .
COc1cccc(CC(NC(C)=O)C(=O)NC2CCN(S(=O)(=O)c3cccc4ccccc34)CC2)c1 (stereo unspecified) | -13.5%[46.1 µM] | -0.5% | 2.1%[38.3 µM] | 9.4 | -3.2% | -2.9%
CCOc1cc(C(C#N)N2CCOCC2)ccc1OC (stereo unspecified) | 8.7%[46.1 µM] | 0.3% | 14.7%[38.3 µM] | 0.4 | ? | 0.0%
O=C(c1cc(-c2ccco2)on1)N1CCCc2ccccc21 | -8.3%[46.1 µM] | -21.6% | -6.0%[38.3 µM] | 6.1 | 8.91µM* | -11.8%
O=c1c2ccccc2c(C=NC2CCS(=O)(=O)C2)c(O)n1-c1ccccc1 (stereo unspecified) | -5.3%[46.1 µM] | -11.4% | ? | 11.4 | 17.8µM* | -5.7%
O=[N+]([O-])c1cc(F)c2cccnc2c1O | 34.8% | . | . | . | 17.8µM* | .
Cc1cc(SCC(=O)c2ccccc2)n2nc(C)nc2n1 | -4.6%[46.1 µM] | -18.3% | -0.6% | -13.0 | 20µM* | -0.5%
CCN(CC)S(=O)(=O)c1cccc(C(=O)OCC(=O)Nc2ccc3c(c2)c2ccccc2n3CC)c1 | 9.1% | -25.8% | -0.4% | . | 22.4µM* | -2.5%
SMILES | NPSR antag | HPGD block | IMPase Li cell | IMPase cell inh | ALDH1A1 block | ALOX12 inhib
CC(C)c1ccc(N(C(=O)c2cc3ccccc3oc2=O)C2C=CS(=O)(=O)C2)cc1 (stereo unspecified) | 10.9% | -17.5% | 3.9% | -13.9 | 25.1µM* | 2.5%
CN(c1ccccc1)S(=O)(=O)c1cccc(NC(=O)Cn2cnc3c2c(=O)n(C)c(=O)n3C)c1 | -8.7%[46.1 µM] | . | . | -4.0 | 11.7% | 1.8%
CCN(CC)c1ccc(C=C2C(=O)OC(c3ccccc3)OC2=O)cc1 (stereo unspecified) | -4.5% | . | -2.4% | . | 0.282µM* | .
COc1ccc(CCN2C(=O)C3C4CCC(C4=C(C)C)C3C2=O)cc1OC (stereo unspecified) | 7.3% | -7.4% | 12.8% | . | 12.6µM* | -1.3%
CN(C)S(=O)(=O)c1cccc(C(=O)N2CCc3ccccc32)c1 | 8.7%[46.1 µM] | -10.6% | 29.8%[38.3 µM] | 4.9 | -0.6% | 2.9%
COc1ccc(NC(=O)CSc2nnc(-c3ccccc3)n2N)cc1 | -7.1%[46.1 µM] | -9.3% | -1.3% | -9.8 | 2.1% | 3.8%
CCCc1c(O)nc(SC2CC(=O)N(c3cc(OC)ccc3OC)C2=O)[nH]c1=O (stereo unspecified) | -2.4%[46.1 µM] | -6.2% | -4.2%[38.3 µM] | -0.5 | -5.0% | -0.9%
O=c1c(CCc2ccccc2)nc2cnc(N3CCOCC3)nc2n1CCc1ccccc1 | . | . | 1.3% | . | ? | .
COc1ccc(CN2C(=O)/C(=C/c3ccncc3)SC2=S)cc1 | -16.9% | -19.9% | 14.0% | . | 10µM* | 4.5%
CN1CCC(=NNC(=O)c2cc(-c3ccc(Cl)cc3)n[nH]2)CC1 | -7.4% | . | . | . | -9.9% | .
CCCN1C(=O)/C(=N\OCC(=O)Nc2ccc(C(C)C)cc2)c2ccccc21 | -35.1% | -24.4% | 1.7% | . | 0.501µM* | 3.8%
CCOC(=O)C1CCN(C(=O)COc2ccc(N(C)S(=O)(=O)c3ccc(C)cc3)cc2)CC1 | -3.6% | . | 21.1% | . | 17.8µM* | .
CC(NC(=O)Cc1ccc(-c2ccccc2)cc1)c1ccccc1 (stereo unspecified) | -21.6%[46.1 µM] | 14.1µM* | 15.9%[38.3 µM] | 6.6 | 11.2µM* | -1.2%
O=C(NC(=S)Nc1ccc(Cc2ccncc2)cc1)c1ccccc1 | -20.3% | ? | 1.4% | . | 17.8µM* | -9.5%
O=C1CC(c2ccco2)Cc2c1cnn2-c1nc2ccccc2s1 (stereo unspecified) | ? | -13.6% | 12.6µM* | . | ? | 1.1%
CCCc1cc(=O)[nH]c(SCC)n1 | 0.9%[46.1 µM] | -9.5% | 2.8%[38.3 µM] | 4.4 | 3.4% | -2.4%
Cc1ccc(S(=O)(=O)N(C)C)cc1NC(=O)c1cc(C(C)(C)C)nn1Cc1ccccc1 | ? | . | . | . | 4.47µM* | .
Cc1cc(C)n2nc(SCCCC(=O)c3ccccc3)nc2n1 | -1.7% | . | -1.1% | . | 2.5% | .
CN(C)C/C(Cl)=C(\Cl)c1ccccc1 | -7.4%[46.1 µM] | -22.7% | -1.4%[38.3 µM] | -2.7 | 7.08µM* | -1.0%
O=C(/C=C\c1ccccc1)c1ccccc1O | . | . | . | . | 0.7%[13.5 µM] | .
O=C(NCc1ccccc1)C1=C[C@H](C2CCCCC2)C[C@H](OCc2ccc(CO)cc2)O1 | ? | . | 19.6% | . | ? | .
COc1ccc(S(=O)(=O)N2CCN(C(=O)COc3ccccc3)CC2)cc1 | 5.7% | . | -5.4% | . | ? | .
